From PubChem BioAssay AID651588 (Broad Institute, 2012) come the findings set out here.

Entries with a potency or affinity are not part of this list. The source made the active and inactive calls.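 The calls were made as follows: active = compounds lowering reporter light with a fitted half-maximal concentration no more than twice the top tested dose; inconclusive = flat response with inhibition between 30 and 70%, or poor fit; inactive = rising signal, flat response, or weak potency.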

This test in a line: inhibitors of TRPM1-promoter reporter in SK-MEL-5 – cell-based, luciferase, dry powder, set 9, MITF inhibitor project, dose response (AID 651588).

Take `O=C1C=C(Nc2ccccc2)C(=O)c2ccccc21`: the compound was classed as inactive.
For `Cc1ccc(NC2=CC(=O)c3ccccc3C2=O)cc1`, the call was inactive.
